Source: PubChem
Sampled rows, rich in hits. Any-hit rate of the full collection: about 2.8%.
GLP1R cytotox = qHTS of GLP-1 Receptor Inverse Agonists: Cytotox Screen. HEK293 cAMP-luciferase reporter cells, luminescence, 24 h. Potency, µM (highest dose often 38.3 µM), for inactives: at the top dose activity change, negative = inhibition, most hits filed as inhibitors. actives 0.13% (n = 410,000). AID 624418, 2012;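 also: loss of luciferase light is scored as toxicity; potency is read from the fitted curve at half-maximal effect; % is scaled to controls: 0 for no effect and ±100 for the full control effect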
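Step one: seed cells (200 cells/uL, DMEM with 10% Nu serum, 1% pen-strep). Step two: 12-hour incubation at 37 deg C. Step three: pin 23 nL compound, incubate 24 hr. Step four: add luciferase reagent, read luminescence 12 min later.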
hERG WT inh = qHTS for Inhibitors of KCHN2 3.1: Wildtype qHTS; U2OS, BacMam KCNH2, thallium flux FluxOr; hits give low values; activity change, % at 1.84 µM; actives 0.37% (n = 340,000); AID 720551, 2013;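 active = maximum activity change below -70%; inconclusive = maximum activity change between -70% and -50%; inactive = maximum activity change above -50%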; also: % is scaled to controls: 0 for no effect and ±100 for the full control effect
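U2OS cells were transduced with wild-type KCNH2 virus (2.03 x 10^8 / mL) for 4 h at room temperature, then cultured overnight at 37 C. Thallium flux was read with FluxOr dye. Rate constants were normalized to DMSO controls.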
GLS inh = qHTS for Inhibitors of Glutaminase (GLS); actives 0.21% (n = 410,000); Glutaminase kidney isoform, mitochondrial (Homo sapiens), O94925; Potency, µM (doses to about 45.5 µM), without a hit: top-dose activity change, negative = inhibition, most hits filed as inhibitors; GLS enzymatic activity, qHTS titration; AID 624170, 2012; also: potency is read from the fitted curve at half-maximal effect; % is scaled to controls: 0 for no effect and ±100 for the full control effect
Target sequence (O94925 whole entry, looked up, canonical isoform): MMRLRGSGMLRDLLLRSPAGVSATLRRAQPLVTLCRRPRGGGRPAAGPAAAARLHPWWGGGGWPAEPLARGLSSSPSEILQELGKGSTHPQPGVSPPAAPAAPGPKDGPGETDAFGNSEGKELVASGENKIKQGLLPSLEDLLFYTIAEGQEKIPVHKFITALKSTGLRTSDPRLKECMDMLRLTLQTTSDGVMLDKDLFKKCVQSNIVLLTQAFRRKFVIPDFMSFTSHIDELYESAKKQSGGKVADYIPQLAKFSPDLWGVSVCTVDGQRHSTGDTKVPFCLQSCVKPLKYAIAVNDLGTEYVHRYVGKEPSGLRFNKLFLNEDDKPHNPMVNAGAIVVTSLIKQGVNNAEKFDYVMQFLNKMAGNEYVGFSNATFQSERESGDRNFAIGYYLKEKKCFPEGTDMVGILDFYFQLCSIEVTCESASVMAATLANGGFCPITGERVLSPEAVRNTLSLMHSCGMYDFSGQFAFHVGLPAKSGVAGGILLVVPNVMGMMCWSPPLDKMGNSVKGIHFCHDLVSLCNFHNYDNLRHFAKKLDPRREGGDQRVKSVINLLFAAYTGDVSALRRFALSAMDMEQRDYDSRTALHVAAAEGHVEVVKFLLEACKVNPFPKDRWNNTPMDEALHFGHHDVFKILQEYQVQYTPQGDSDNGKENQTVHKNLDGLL
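Human kidney-isoform GLS in 45 mM KH2PO4 pH 8.2, 0.02% Tween-20, with compound, started with 1mM L-Glutamine (added stock). Glutamate oxidase/HRP/Amplex red coupled fluorescence read at start and after 30 min at RT.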
KCNH2 3.1 block = qHTS for Inhibitors of KCHN2 3.1: Mutant qHTS; U2OS KCNH2 3.1, thallium flux FluxOr; hits give low values; activity change, % (tested at about 1.8 µM); actives 0.95% (n = 340,000); AID 720553, 2013;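 active = maximum activity change below -70%; inconclusive = maximum activity change from -70% to -50%; inactive = maximum activity change above -50%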;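 also: thallium influx rate constant from kinetic fluorescence after stimulation buffer; % is scaled to controls: 0 for no effect and ±100 for the full control effect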
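Thallium flux via FluxOr fluorescence (Red40 quencher, 45 min loading) in U2OS cells virally expressing the KCNH2 3.1 isoform (1.77 x 10^8 /mL virus, overnight at 37 C). Rate constants from 2-min kinetic reads post-stimulation, normalised to positive and negative controls.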
GLP-1R inv ag = qHTS of GLP-1 Receptor Inverse Agonists (Inhibition Mode); HEK293 GLP-1R CRE-luciferase, luminescence, 24 h; GLP-1R form is constitutively active; Potency, µM (highest dose often 38.3 µM), without a hit: at the top dose activity change, negative = inhibition, most hits filed as inhibitors; actives 1.6% (n = 410,000); AID 624417, 2012; also: potency is read from the fitted curve at half-maximal effect; % is scaled to controls: 0 for no effect and ±100 for the full control effect; nearly all actives have a fitted effect of over 55% in size
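Inverse agonism was detected as reduced cAMP-driven luciferase luminescence after 24 h compound treatment. The cells were HEK293 clones expressing constitutively active human GLP-1R with the reporter. Reporter-only and GPR119 cell lines served as counterscreen controls.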
GLP-1R agonist = qHTS of GLP-1 Receptor Agonists. Glucagon-like peptide 1 receptor (Homo sapiens), P43220. HEK293 GLP-1R CRE-luciferase, luminescence, 4-6 h; cells express a hypersensitive GLP-1R form. Potency, µM (series often up to 45.6 µM), for inactives: at the top dose activation, hits mostly activators. actives 0.007% (n = 380,000). AID 624172, 2012; also: potency is read from the fitted curve at half-maximal effect; % of control where 0% means no effect
* = called active by the depositor; i = inactive; ? = inconclusive; / = no result given; [ ] = remark or other dose. Unless noted, calls follow the shape of the dose curve; as a rule, active = well fitted curve in the direction sought with a large enough effect; inconclusive = small, poorly fitted or top-dose-only effect, or another doubt; inactive = no such curve, though single readings can be large; an effect the other way counts as inactive or inconclusive.

SMILES	GLP1R cytotox	hERG WT inh	GLS inh	KCNH2 3.1 block	GLP-1R inv ag	GLP-1R agonist
COC(=O)c1oc2ccccc2c1NC(=O)/C=C/C(=O)O	-4.7%	-10.0	-1.0%	-74.3*	-13.6%	0.7%
O=C(c1cc(-c2ccco2)nc2ccccc12)N1CCCC(C(F)(F)F)C1 (centres undefined)	-2.5%	-5.0	?	-11.5	-21.0%	0.5%
CC(C)C1Nc2ccc(C(=O)O)cc2C2C=CCC21 (centres undefined)	-1.6%[0.307 µM]	-12.2	218.6%	14.0	-4.8%[0.307 µM]	-14.6%
COc1ccc(C(=O)NC2CC2)cc1OC1CCN(Cc2ccccc2)CC1	2.5%	-22.7	0.0%	/	?	-16.3%
Cc1ccc2c(c1)COc1c3ccc(C(=O)O)cc3nn1-2	5.4%	/	-12.4%	/	1.26µM*	-8.7%
CCOCCCN(C)C1CCN(C(=O)c2oc3ccccc3c2NC(=O)c2cccc([N+](=O)[O-])c2)CC1	-26.2%	-78.8*	7.8%	-107.5*	?	-0.4%
CCS(=O)(=O)c1c(S(=O)(=O)CC)c2cc(C(C)(C)C)ccn2c1C(=O)c1ccc(F)cc1	-2.9%	/	-8.4%	/	-11.3%	11.8%
Cc1noc(C)c1S(=O)(=O)N(CC(=O)Nc1ccc(F)cc1F)c1ccc(C(C)C)cc1	-5.3%	/	0.8%	/	?	-10.8%
C[C@@H]1CN([C@H](C)CO)C(=O)CCCn2nncc2CO[C@H]1CN(C)C(=O)c1cc(-c2ccccc2)on1	-7.1%	-2.8	-3.0%	-97.4*	9.6%	2.6%
COc1ccc(NC(=O)c2cccc(N3CCCS3(=O)=O)c2)cc1	-9.8%	/	2.6%	/	-6.5%	/
O=[N+]([O-])c1cc(C(F)(F)F)cc([N+](=O)[O-])c1NCCNC(=S)Nc1ccc(Cl)c(Cl)c1	?	19.7	-8.8%	-8.5	8.91µM*	-0.8%
O=C1C(=C(O)c2ccccc2)C(=O)c2ccccc21	?	-8.2	13.8%	6.0	12.4%	4.5%
Cc1cccc(OCC(=O)OCc2cc(=O)n3nc(-c4cccs4)sc3n2)c1	1.6%	/	-10.1%	/	1.7%	/
O=C(c1cc(COc2c(F)cccc2F)on1)N1CCN(C2CCCCC2)CC1	-19.6%	26.4	7.8%	-81.2*	?	-1.2%
CCn1nc(C)cc1C(=O)N1CCc2c([nH]c3ccccc23)C1c1cc(F)ccc1F (centres undefined)	-21.9%	0.6	1.6%	-3.0	10µM*	16.7%
COc1ccccc1CNC(=O)COc1cccc(-n2cnnn2)c1	4.2%	-6.8	1.0%	3.5	3.0%	-2.6%
CCN1CCN(CCCNC(=O)c2ccc3c(c2)NC(=O)/C(=C\c2cccc(C)c2)S3)CC1	?	10.7	0.7%	-19.6	7.08µM*	-0.3%
Cc1c(Cl)cccc1NC(=O)CSc1nc(=O)n(CCN2CCOCC2)c2c1CCC2	2.2%	/	-0.4%	/	5.1%	/
O=C(CN1CCN(CCC(=O)Nc2ccccc2F)CC1)Nc1ccc(Cl)cc1	-4.4%	-102.1*	-2.4%	-107.7*	0.0%	3.6%
C=CCOc1ccccc1CN1CCC(C(=O)Nc2cccc(-c3ccn[nH]3)c2)CC1	?	11.5	-2.3%	18.9	7.94µM*	-6.5%
O=C1O[C@H]2[C@@H](OC(O)[C@@H]2O)[C@H]1O (some centres undefined)	/	/	7.8%	/	/	-4.0%
CCCCc1ccc(NC(=O)N2CCN(c3cc(C)nc4ccccc34)CC2)c(C)c1	-21.3%	-44.3	1.0%	-93.9*	?	3.2%
COc1ccc(F)cc1C(=O)C1CCCN(Cc2cn(C)c3ccccc23)C1 (centres undefined)	?	25.6	8.7%	-17.6	3.55µM*	6.2%
Cc1ccc(C)c(NC(=O)CSc2nccn2-c2cccc(C)c2C)c1	4.5%	/	3.0%	/	12.6µM*	/
C=CCOc1ccccc1CN1CCC(Cc2ccccc2)CC1	?	38.9	2.2%	-86.7*	?	-2.2%
SMILES	GLP1R cytotox	hERG WT inh	GLS inh	KCNH2 3.1 block	GLP-1R inv ag	GLP-1R agonist
Cc1sc2ncnc(N3CCC(C(=O)N(C)CC(=O)Nc4ccc(Cl)c(C(F)(F)F)c4)CC3)c2c1C	?	4.7	2.7%	-15.0	2.51µM*	11.4%
Cc1nsc2nc3c(F)c(F)c(F)c(F)c3cc12	5.9%	-3.0	-4.3%	7.7	115.0%	3.8%
COc1ccc(CCC(=O)Nc2ccc(OC)c(S(=O)(=O)N3CCCCC3)c2)cc1OC	-4.8%	-15.3	-6.3%	0.7	9.3%	5.1%
CCN(CC)CCN(C(=O)c1ccco1)c1nc2ccc(Br)cc2s1	1.8%	/	4.9%	/	?	/
Cc1nc2nc(-c3ccc(Cl)cc3Cl)nn2c(C)c1CCC(=O)Nc1ccc(F)cc1	-0.9%	/	4.1%	/	13.2%	-0.7%
O=C(N/N=C/c1cccs1)c1n[nH]c2c1CCCC2	-33.9%	-1.2	-5.3%	-0.6	3.16µM*	-1.7%
Cc1ccc(S[C@@H](CCN2CC[C@H](C(C)(C)C)CCC2=O)c2ccccc2)cc1	3.8%	/	2.0%	/	10µM*	-4.3%
O=C(NNc1ccccc1)C(=O)NNS(=O)(=O)c1ccc([N+](=O)[O-])cc1	?	2.3	?	-0.7	3.16µM*	-0.1%
O=C(COC(=O)C1CCN(c2ccc(C(F)(F)F)cn2)CC1)Nc1ccc(Cl)cn1	20.4%	-41.6	-12.0%	-43.6	1.4%	-0.6%
Cc1ccc(-n2[nH]c(=O)c(-c3ccccn3)c2C)cc1	?	-5.7	0.0%	-0.8	1µM*	-3.9%
Cc1ncoc1C(=O)N1CCc2c([nH]c3ccccc23)C1c1ccccc1F (centres undefined)	0.7%[7.66 µM]	2.9	1.1%	3.1	-23.1%[7.66 µM]	13.1%
COc1ccc(Cl)cc1NS(=O)(=O)c1ccc(OC)c(OC)c1	1.6%	-2.6	24.5%	-1.6	-2.0%	-8.4%
CC(=O)c1cccc(NC(=O)CSc2nc3c(=O)n(C)c(=O)n(C)c3n2C)c1	0.7%	/	3.1%	/	14.2%	/
Oc1ccc2ccccc2c1C=Nc1ccc(N2CCOCC2)cc1	-2.3%	-14.6	27.5%	7.8	-0.5%	7.5%
CCN(CC)c1ccc(NC(=O)c2cnn3c(C(F)F)cc(-c4ccccc4)nc23)cc1	-1.2%	/	4.4%	/	14.0%	/
Cc1ccc(S(=O)(=O)n2cnc3cc([N+](=O)[O-])ccc32)cc1C	0.4%	1.2	6.0%	2.4	6.5%	0.1%
O=C(CSc1cn(CCNC(=O)c2c(F)cccc2F)c2ccccc12)Nc1ccc2c(c1)OCCO2	-5.8%	/	-9.2%	/	-1.8%	-2.2%
